Assay [1] can be described thus: Nuclear factor erythroid 2-related factor 2/antioxidant responsive element (Nrf2/ARE) small molecule agonists: qHTS cell viability counter screen in human keratinocytes (AID 1919968; active means well fitted curve in the direction sought with a large enough effect in the repeat runs; an effect the other way counts as inactive or inconclusive; further: nearly all actives have a fitted effect of over 55% in size; further: potency means the concentration at half of the fitted maximal effect). The procedure, abridged:
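CellTiter-Fluor fluorescence, read 1 h after reagent, gave viability in the same wells as the ARE-luciferase assay. KeratinoSens cells (1,500/well) had 23 h compound exposure at 37 C/5% CO2 following 5 h plating.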
For orientation: In qHTS, concentration-response curves come from the screen itself.

In assay [2] the target is KiSS-1 receptor (Homo sapiens) (UniProt Q969F8). Nature of the assay: Human kisspeptin (KISS1R) small molecule agonists, calcium flux assay in KISS1R-HEK293 cells (AID 1920064; active means well fitted curve in the direction sought with a large enough effect in the repeat runs; an effect the other way counts as inactive or inconclusive). In short, it runs like this:
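Agonist mode: intracellular calcium rise tracked at 1 s intervals over 3 min (480/540 nm) immediately after compound addition to dye-loaded KISS1R-HEK293 stable cells. Each compound tested at 15 concentrations in triplicate.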
For orientation: Calcium flux is commonly read through the fluorescence of an indicator in the cells.

A short description of assay [3]: G protein-coupled receptor (GPCR) small molecule agonists, calcium flux assay: HEK293 wild type cell line counter screen (AID 1920065). The procedure, abridged: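 Calcium flux counter screen: compound added in agonist mode at 15 concentrations in triplicate to dye-loaded parental HEK293 cells. Fluorescence (480/540) read kinetically for 3 min; ATP served as positive control.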

Assay [4] is described as follows: p53 small molecule agonists, cell-based qHTS assay with human liver microsomes (AID 1963577).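 Further: p53 response element beta-lactamase reporter cells with liver microsomes plus NADPH.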 In short, it runs like this:
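With metabolic activation: human liver microsomes (0.5 mg/mL final) plus NADPH (0.5 mg/mL final) added alongside compounds to p53RE-bla cells; 16 h 37 C exposure; beta-lactamase read by LiveBLAzer fluorescence.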

Assay [5] is described as follows: p53 small molecule agonists, cell-based qHTS assay with rat liver microsomes (AID 1963578). In short, it runs like this: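 Metabolic activation by rat liver microsomes and NADPH, each 0.5 mg/mL final, added right after compounds to p53RE-bla reporter cells (4,000/well, plated 5 h earlier). 16 h at 37 C, then LiveBLAzer substrate for 2 h at room temperature in the dark; fluorescence read-out.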

Assay [6] in a line: p53 small molecule agonists, cell-based qHTS assay with human liver microsomes: qHTS cell viability counter screen (AID 1963579). Further: nearly all actives have a fitted effect of over 45% in size. In short, it runs like this: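 Metabolic activation used human liver microsomes and NADPH, both 0.5 mg/mL final, over 16 hours at 37 C on p53RE-bla cells (4,000/well). Cytotoxicity measured by CellTiter-Glo luminescence, 30 min at room temperature.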

A short description of assay [7]: p53 small molecule agonists, cell-based qHTS assay with rat liver microsomes: qHTS cell viability counter screen (AID 1963580). Further: nearly all actives have a fitted effect of over 45% in size. The procedure, abridged: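 Cytotoxicity counter screen: intracellular ATP read by CellTiter-Glo luminescence in the p53 reporter wells. HCT-116 p53RE-bla cells were treated for 16 h at 37 C alongside rat liver microsomes and NADPH, each 0.5 mg/mL final.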

The nature of assay [8]: p53 small molecule agonists, cell-based qHTS assay: qHTS cell viability counter screen (AID 1963581). Further: nearly all actives have a fitted effect of over 45% in size. The procedure, abridged:
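Counter screen read by CellTiter-Glo luminescence (ATP content, 30 min at room temperature), run in the same wells as the beta-lactamase reporter read. HCT-116 p53RE-bla cells saw compounds for 16 h at 37 C.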

Assay [9] in a line: p53 small molecule agonists, cell-based qHTS assay (AID 1963582; active means well fitted activation curve with a large enough effect in the signal ratio in the repeat runs, not every such curve was filed as active; the % refers to the signal ratio). In short, it runs like this:
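Read-out is beta-lactamase FRET fluorescence after 2 h at room temperature with LiveBLAzer B/G substrate. p53 response element-bla cells were treated 16 h at 37 C with compounds in DMSO, added 5 h after seeding.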

A short description of assay [10]: cAMP Responsive Elements (CRE) small molecule agonists, cell-based qHTS assay (AID 1963590). The procedure, abridged: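 Agonist mode: compound added to CRE-bla HEK 293T cells (2,000/well, 18 h after plating) for 3 h at 37 C/5% CO2. Reporter activity detected via FRET beta-lactamase substrate, 2 h room-temperature loading.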
The target of assay [11] is D(2) dopamine receptor (Homo sapiens) (UniProt P14416). Kind of assay: Dopamine D2 receptor (DRD2) small molecule agonists, cell-based qHTS assay (AID 1963594). Further: nearly all actives have a fitted effect of over 35% in size. In short, it runs like this:
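cAMP accumulation in DRD2-HEK293 cells measured by HTRF after 1 h detection; compounds added 10 min before NKH477 (200nM […]) forskolin-analogue stimulation, 30 min at room temperature, with Ro20-1724 present at 0.1 mM final.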

Assay [12] has the same target. Nature of the assay: Dopamine D2 receptor (DRD2) small molecule antagonists, cell-based qHTS assay (AID 1963595; active means well fitted inhibition curve with a large enough effect in the signal ratio in the repeat runs, with a control signal flat; the % refers to the signal ratio). The procedure, abridged:
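Antagonist mode in DRD2-HEK293 cells: after compound addition with 0.1 mM Ro20-1724, cells received quinpirole (12 nM) and NKH477 (200 nM) for 30 min at room temperature; HTRF cAMP read after 1 h detection.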

Assay [13] deals with Gonadotropin-releasing hormone receptor (Homo sapiens) (UniProt P30968). Nature of the assay: Human gonadotropin-releasing hormone receptor (GnRHR) small molecule agonists, calcium flux assay in GnRHR-HEK293 cells (AID 1920063). Further: nearly all actives have a fitted effect of over 35% in size. The procedure, abridged: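 Agonist mode: compounds at 15 concentrations, in triplicate, went onto calcium dye-loaded GnRHR-HEK293 cells. Intracellular calcium was then followed as 480/540 nm fluorescence at 1 s intervals over 3 min.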
Chain of Gonadotropin-releasing hormone receptor (Homo sapiens) (P30968 whole entry, looked up): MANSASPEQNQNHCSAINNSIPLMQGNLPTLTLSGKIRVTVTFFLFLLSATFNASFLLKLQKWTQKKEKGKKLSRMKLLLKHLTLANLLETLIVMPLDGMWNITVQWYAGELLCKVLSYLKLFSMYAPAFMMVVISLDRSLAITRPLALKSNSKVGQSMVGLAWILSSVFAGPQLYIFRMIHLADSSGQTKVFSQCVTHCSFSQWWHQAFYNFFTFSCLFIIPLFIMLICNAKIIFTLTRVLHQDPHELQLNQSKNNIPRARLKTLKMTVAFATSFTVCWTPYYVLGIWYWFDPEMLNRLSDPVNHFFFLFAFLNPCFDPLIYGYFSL

The target of assay [14] is 5-hydroxytryptamine receptor 2A (Homo sapiens) (UniProt P28223). Nature of the assay: 5-hydroxytryptamine receptor 2A (HTR2A) small molecule antagonists, cell-based qHTS assay (AID 1963586). Further: nearly all actives have a fitted effect of over 45% in size. In short, it runs like this: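 CHO cells stably expressing human HTR2A were plated for 18 h at 37 C, then loaded with calcium dye for 1 h. Compounds were preincubated 5 min at room temperature before DOI (4 nM solution) was added. Kinetic fluorescence was read for 3 min.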
Chain of 5-hydroxytryptamine receptor 2A (Homo sapiens) (P28223 whole entry, looked up): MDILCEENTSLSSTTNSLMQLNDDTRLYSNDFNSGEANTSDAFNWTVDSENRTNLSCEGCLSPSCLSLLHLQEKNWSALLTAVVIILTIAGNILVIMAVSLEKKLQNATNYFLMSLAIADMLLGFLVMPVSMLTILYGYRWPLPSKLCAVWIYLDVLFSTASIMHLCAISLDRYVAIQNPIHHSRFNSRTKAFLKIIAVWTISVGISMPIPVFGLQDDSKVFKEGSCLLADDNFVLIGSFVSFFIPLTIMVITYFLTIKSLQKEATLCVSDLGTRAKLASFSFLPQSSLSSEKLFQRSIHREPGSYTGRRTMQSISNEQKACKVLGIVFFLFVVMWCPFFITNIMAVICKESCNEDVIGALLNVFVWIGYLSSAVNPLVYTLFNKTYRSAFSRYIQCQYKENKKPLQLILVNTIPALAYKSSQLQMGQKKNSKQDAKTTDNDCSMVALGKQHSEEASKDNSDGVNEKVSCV

The target is the same in assay [15]. Kind of assay: 5-hydroxytryptamine receptor 2A (HTR2A) small molecule agonists, cell-based qHTS assay (AID 1963587). Further: nearly all actives have a fitted effect of over 30% in size. The procedure, abridged: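 Kinetic calcium-flux fluorescence (2 min, 1 sec intervals) after compound addition in agonist mode. HTR2A-CHO cells were cultured 18 h, then dye-loaded 1 h at 37 C.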
In assay [16] the target is Muscarinic acetylcholine receptor M1 (Homo sapiens) (UniProt P11229). Nature of the assay: Cholinergic receptor muscarinic 1 (CHRM1) small molecule antagonists, cell-based qHTS assay (AID 1963588). Further: nearly all actives have a fitted effect of over 40% in size. The procedure, abridged:
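Compounds were tested at 15 concentrations in three independent runs. Dye-loaded CHRM1-CHO cells were exposed 5 min at room temperature before stimulation by acetylcholine added at 50nM. Intracellular calcium was read kinetically on FDSS for 3 min.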

For assay [17] the target is unchanged. Nature of the assay: Cholinergic receptor muscarinic 1 (CHRM1) small molecule agonists, cell-based qHTS assay (AID 1963589). Further: nearly all actives have a fitted effect of over 35% in size. The procedure, abridged: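 Agonist-mode calcium-flux screen: compounds at 15 concentrations, three independent runs, were pin-transferred onto dye-loaded human CHRM1-CHO cells. Fluorescence was then recorded kinetically every second over minutes.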

A short description of assay [18]: cAMP Responsive Elements (CRE) small molecule antagonists, cell-based qHTS assay (AID 1963591; active means well fitted inhibition curve with a large enough effect in the signal ratio in the repeat runs, not every such curve was filed as active; the % refers to the signal ratio). The procedure, abridged:
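Antagonist mode: compounds are added alongside the adenylyl cyclase activator NKH477 (0.25 uM final) to CRE-bla HEK293T cells for 3 h. LiveBLAzer FRET substrate, 2 h at room temperature, reports bla expression.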

Assay [19] has as its target Beta-2 adrenergic receptor (Homo sapiens) (UniProt P07550). Nature of the assay: Adrenergic beta2 receptor (ADRB2) small molecule antagonists, cell-based qHTS assay (AID 1963592). Further: nearly all actives have a fitted effect of over 50% in size. Further: potency means the concentration at half of the fitted maximal effect. In short, it runs like this:
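Assay format: CHO-ADRB2 cells, 18-20hr seeding at 37C/5% CO2, then compound plus 1nM isoproterenol agonist mix for 0.5hr RT. Homogeneous time-resolved fluorescence cAMP detection after 1hr, expressed as 665/615 nm ratio.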

Assay [20] has the same target. Kind of assay: Adrenergic beta2 receptor (ADRB2) small molecule agonists, cell-based qHTS assay (AID 1963593).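 Further: CHO cells stably overexpressing human ADRB2.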 In short, it runs like this: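 CHO cells stably over-expressing ADRB2 were plated overnight at 37C, then dosed with compounds plus a stimulation mix containing 100uM IBMX and 25uM Ro-20-1724 for 0.5hr at room temperature. cAMP was measured by HTRF competition, 1hr.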

The structures appear in SMILES notation. Inconclusive results are not listed. Active and inactive are the calls of the source. Unless noted, the call rests on the fitted dose curve.

Chain of Beta-2 adrenergic receptor (Homo sapiens) (P07550 whole entry, looked up): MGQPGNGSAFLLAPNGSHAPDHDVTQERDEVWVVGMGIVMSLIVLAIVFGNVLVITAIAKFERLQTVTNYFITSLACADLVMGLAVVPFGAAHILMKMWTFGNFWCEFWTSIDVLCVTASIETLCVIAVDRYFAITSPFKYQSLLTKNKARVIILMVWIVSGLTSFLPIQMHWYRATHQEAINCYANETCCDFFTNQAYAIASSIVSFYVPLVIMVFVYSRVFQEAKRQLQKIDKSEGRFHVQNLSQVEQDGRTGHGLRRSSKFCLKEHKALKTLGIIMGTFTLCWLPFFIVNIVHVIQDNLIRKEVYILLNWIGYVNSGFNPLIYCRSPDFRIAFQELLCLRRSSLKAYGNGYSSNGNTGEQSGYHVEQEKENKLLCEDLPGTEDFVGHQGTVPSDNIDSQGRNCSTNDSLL
Chain of Muscarinic acetylcholine receptor M1 (Homo sapiens) (P11229 whole entry, looked up): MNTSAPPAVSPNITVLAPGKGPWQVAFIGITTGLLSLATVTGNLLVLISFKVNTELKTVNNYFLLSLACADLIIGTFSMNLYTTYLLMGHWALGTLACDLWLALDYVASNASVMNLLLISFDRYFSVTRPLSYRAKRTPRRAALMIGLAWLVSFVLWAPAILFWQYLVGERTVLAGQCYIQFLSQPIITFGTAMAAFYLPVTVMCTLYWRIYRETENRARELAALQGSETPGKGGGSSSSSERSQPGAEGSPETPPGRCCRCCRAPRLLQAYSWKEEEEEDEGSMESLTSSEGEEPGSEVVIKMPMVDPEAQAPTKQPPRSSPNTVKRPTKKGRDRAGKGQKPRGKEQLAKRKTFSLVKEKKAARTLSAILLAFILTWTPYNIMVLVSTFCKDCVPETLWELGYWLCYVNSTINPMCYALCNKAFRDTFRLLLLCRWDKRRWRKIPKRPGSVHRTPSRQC
Chain of D(2) dopamine receptor (Homo sapiens) (P14416 whole entry, looked up): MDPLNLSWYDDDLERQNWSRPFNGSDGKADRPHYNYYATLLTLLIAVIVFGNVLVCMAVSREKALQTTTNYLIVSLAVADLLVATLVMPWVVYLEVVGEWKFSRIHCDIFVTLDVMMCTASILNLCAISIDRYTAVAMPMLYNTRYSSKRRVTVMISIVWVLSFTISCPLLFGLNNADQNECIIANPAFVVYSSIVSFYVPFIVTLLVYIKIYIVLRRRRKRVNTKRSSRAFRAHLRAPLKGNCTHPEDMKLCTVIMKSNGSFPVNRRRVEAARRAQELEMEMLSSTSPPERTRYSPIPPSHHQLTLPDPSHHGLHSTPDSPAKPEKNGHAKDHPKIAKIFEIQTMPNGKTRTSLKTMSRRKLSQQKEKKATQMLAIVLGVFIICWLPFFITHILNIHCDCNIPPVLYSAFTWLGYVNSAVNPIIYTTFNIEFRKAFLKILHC
Chain of KiSS-1 receptor (Homo sapiens) (Q969F8 whole entry, looked up): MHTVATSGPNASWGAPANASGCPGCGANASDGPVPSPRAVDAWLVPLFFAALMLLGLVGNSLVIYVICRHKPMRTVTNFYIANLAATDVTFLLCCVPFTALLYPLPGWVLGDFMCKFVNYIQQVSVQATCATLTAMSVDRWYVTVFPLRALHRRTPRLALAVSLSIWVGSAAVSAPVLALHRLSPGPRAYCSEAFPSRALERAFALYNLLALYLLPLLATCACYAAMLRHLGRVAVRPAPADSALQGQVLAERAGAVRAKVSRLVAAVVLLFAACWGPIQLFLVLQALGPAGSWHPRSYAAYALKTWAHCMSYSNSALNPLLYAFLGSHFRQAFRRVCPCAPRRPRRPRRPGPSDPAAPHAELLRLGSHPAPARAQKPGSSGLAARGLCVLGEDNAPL

For the compound `Clc1ccc2c(c1)CCc1cccnc1C2=C1CCNCC1`, the Potency in assay [1] is 29.8 µM (active). In addition, the result in [2] and in [3] was inactive. Besides, the Potency entry in assay [4], in [5], in assay [6], in assay [7], in assay [8] and in assay [9] was “inactive” in each case. Also, the Potency result in assay [10], in [11] and in [12] was “inactive” throughout.
Take `CCn1c2ccccc2c2cc([N+](=O)[O-])ccc21`: the Potency entry in assay [1], in assay [13], in assay [5], in assay [6], in assay [7] and in [9] was “inactive” each time. In addition, the Potency entry in assay [14], in assay [15], in [16], in assay [17], in assay [18] and in [19] was “inactive” in each case. The Potency result in assay [11] and in [12] was “inactive” throughout. In addition, the result in assay [2] and in assay [3] was inactive.
Take `CC(=O)CCc1ccc(O)cc1`: the Potency result in [1], in [13], in assay [5], in [6], in assay [7] and in [8] was “inactive” in each case. In addition, the Potency entry in assay [9], in assay [14], in assay [15], in [16], in assay [17] and in assay [10] was “inactive” in each case. The Potency entry in assay [18], in assay [19], in [11] and in assay [12] was “inactive” throughout. Also, the outcome in assay [2] and in [3] was inactive.
Turning to `c1ccc(COCc2ccccc2)cc1`, the Potency result in [1], in [13], in assay [4], in [6], in assay [8] and in assay [9] was “inactive” each time. The Potency result in assay [14], in assay [15], in assay [16], in [17], in [18] and in assay [19] was “inactive” each time. The Potency entry in assay [11] and in assay [12] was “inactive” in each case. The outcome in assay [2] and in [3] was inactive.
For the compound `CC1=CP(=O)(c2ccccc2)CC1` (centres undefined), the Potency entry in assay [1], in [13], in assay [5], in [6], in assay [7] and in assay [8] was “inactive” in each case. Moreover, the Potency entry in assay [9], in [14], in [15], in [16], in [17] and in assay [10] was “inactive” throughout. The Potency result in assay [18], in assay [20], in assay [11] and in assay [12] was “inactive” throughout. For the same compound, the outcome in [2] and in assay [3] was inactive.
Take `COc1ccccc1OCC(O)CN1CCN(CC(=O)Nc2c(C)cccc2C)CC1` (centres undefined): the Potency result in assay [1], in [13], in assay [4], in assay [5], in [6] and in [7] was “inactive” each time. The Potency result in assay [8], in assay [9], in assay [14], in assay [15], in assay [16] and in assay [17] was “inactive” each time. The Potency entry in assay [10], in [11] and in [12] was “inactive” throughout. In addition, the result in [3] was inactive. The Potency in [19] was 11.9 µM (active).
As to `CCCCCCC(O)CCCCCCCCCCC(=O)OC` (centres undefined), the Potency entry in assay [1], in assay [13], in [5], in assay [6], in assay [7] and in assay [8] was “inactive” in each case. For the same compound, the Potency result in [9], in assay [14], in [15], in [17], in assay [18] and in assay [19] was “inactive” each time. Moreover, the Potency entry in assay [20], in [11] and in [12] was “inactive” each time. Besides, the result in [2] and in assay [3] was inactive.
